# Where “and” joins values, the source holds several entries; their conditions need not be identical. Equal entries are not always repeated. Results filed as inconclusive are left out. Where a call stands in place of a potency, no number is given. Calls of active or inactive are those of the source. The call rests on the fitted dose curve; in most records, active means well fitted curve in the direction sought with a large enough effect; inconclusive means small, poorly fitted or top-dose-only effect, or another doubt; inactive means no such curve, though single readings can be large; an effect the other way counts as inactive or inconclusive.
# How the values were obtained:
# [1] = qHTS of pediatric cancer cell lines to identify multiple opportunities for drug repurposing: Primary screen for U-2 OS cells (AID 1347096); further: nearly all actives have a fitted effect of over 50% in size
# Method in brief: (§1)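 Cells (500-1,000/well) in growth media were settled 5 h at 37 degrees C, then given compounds for 48 h. Viability was read as CellTiter-Glo luminescence. Primary runs used MIPE at 11 points (0.78 nM-46 µM) and NPC at 8 points (0.59 nM-46 µM); follow-ups used 11 points.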
# [2] = qHTS of pediatric cancer cell lines to identify multiple opportunities for drug repurposing: Primary screen for SK-N-SH cells (AID 1347098); further: nearly all actives have a fitted effect of over 65% in size; further: potency means the concentration at half of the fitted maximal effect
# Method in brief: (§2)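 Cells (500-1,000/well) rested 5 h, then received compounds for 48 h; metabolically active cells were measured by CellTiter-Glo luminescence. Final concentrations spanned up to 46 µM (MIPE, 11-point) or 0.59 nM-46 µM (NPC, 8-point) in primary screens, 11-point in follow-ups.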
# [3] = qHTS of pediatric cancer cell lines to identify multiple opportunities for drug repurposing: Primary screen for LAN-5 cells (AID 1347100); further: potency means the concentration at half of the fitted maximal effect
# Method in brief: as §1
# [4] = qHTS of pediatric cancer cell lines to identify multiple opportunities for drug repurposing: Primary screen for Rh18 cells (AID 1347102); further: nearly all actives have a fitted effect of over 65% in size; further: potency means the concentration at half of the fitted maximal effect
# Method in brief: as §1
# [5] = qHTS of pediatric cancer cell lines to identify multiple opportunities for drug repurposing: Primary screen for RD cells (AID 1347104); further: nearly all actives have a fitted effect of over 55% in size; further: potency means the concentration at half of the fitted maximal effect
# Method in brief: (§3)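 Luminescence from CellTiter-Glo served as readout of metabolically active cells after 48 h compound exposure. Titrations: MIPE 11-point, from 0.78 nM; NPC 8-point, from 0.59 nM (final). Concentration-response curves came straight from the primary screen.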
# [6] = qHTS of pediatric cancer cell lines to identify multiple opportunities for drug repurposing: Primary screen for MG 63 (6-TG R) cells (AID 1347105); further: nearly all actives have a fitted effect of over 50% in size; further: potency means the concentration at half of the fitted maximal effect
# Method in brief: as §3
# [7] = qHTS of pediatric cancer cell lines to identify multiple opportunities for drug repurposing: Primary screen for NB1643 cells (AID 1347099); further: nearly all actives have a fitted effect of over 50% in size; further: potency means the concentration at half of the fitted maximal effect
# Method in brief: as §3
# [8] = qHTS of pediatric cancer cell lines to identify multiple opportunities for drug repurposing: Primary screen for BT-12 cells (AID 1347101); further: nearly all actives have a fitted effect of over 25% in size; further: potency means the concentration at half of the fitted maximal effect
# Method in brief: as §2
# [9] = qHTS of pediatric cancer cell lines to identify multiple opportunities for drug repurposing: Primary screen for OHS-50 cells (AID 1347103); further: nearly all actives have a fitted effect of over 40% in size; further: potency means the concentration at half of the fitted maximal effect
# Method in brief: as §2
# [10] = qHTS of pediatric cancer cell lines to identify multiple opportunities for drug repurposing: Primary screen for Saos-2 cells (AID 1347097); further: potency means the concentration at half of the fitted maximal effect; nearly all actives have a fitted effect of over 40% in size
# Method in brief: as §3
structure (smiles),measurement,setting,value
Cc1cccc(-c2nn(C(=S)Nc3ccccc3)cc2-c2ccnc3ccccc23)n1,Potency,[1],inactive
same,Potency,[2],inactive
same,Potency,[3],inactive
same,Potency,[4],inactive
same,Potency,[5],inactive
same,Potency,[6],inactive
CCC(C)N(C)C(=O)c1cc2ccccc2c(-c2ccccc2Cl)n1 (centres undefined),Potency,[1],inactive
same,Potency,[3],inactive
same,Potency,[4],inactive
same,Potency,[5],inactive
same,Potency,[6],inactive
CCN(CC)CCCC(C)Nc1ccnc2cc(Cl)ccc12 (centres undefined),Potency,[1],inactive
same,Potency,[7],1.48 µM (active)
same,Potency,[8],3.43 µM (active)
same,Potency,[9],8.63 µM (active)
same,Potency,[5],13 µM (active) and 6.62 µM (active)
same,Potency,[6],11.8 µM (active)
CCn1c(-c2nonc2N)nc2c(C#CC(C)(C)O)ncc(OC[C@H]3CCCNC3)c21,Potency,[1],inactive
same,Potency,[3],5.26 µM (active)
same,Potency,[8],inactive
same,Potency,[5],23.5 µM (active)
CCOC(=O)N1CCC(=C2c3ccc(Cl)cc3CCc3cccnc32)CC1,Potency,[1],inactive
same,Potency,[2],30.7 µM (active)
same,Potency,[9],24.3 µM (active) and 21.9 µM (active)
same,Potency,[5],29.9 µM (active)
same,Potency,[6],13.3 µM (active)
COc1ccc(CCN2CCN(CCCc3ccccc3)CC2)cc1OC,Potency,[1],inactive
same,Potency,[2],inactive
same,Potency,[6],inactive
COc1ccccc1-c1cccc(-c2c(O)c3cc(C#N)c(Cl)cc3[nH]c2=O)c1,Potency,[1],inactive
same,Potency,[2],inactive
same,Potency,[3],inactive
same,Potency,[4],inactive
same,Potency,[9],inactive
same,Potency,[5],inactive
same,Potency,[6],inactive
O=C(Nc1nc2ccccc2n1CCN1CCOCC1)c1cccc([N+](=O)[O-])c1,Potency,[1],inactive
same,Potency,[2],24.1 µM (active)
same,Potency,[3],3.72 µM (active)
same,Potency,[8],21.7 µM (active)
same,Potency,[9],9.68 µM (active)
Nc1cccc(S(=O)(=O)N2CCCN(S(=O)(=O)c3ccc4c(c3)OCCO4)CC2)c1,Potency,[1],inactive
same,Potency,[3],inactive
same,Potency,[4],inactive
same,Potency,[5],inactive
same,Potency,[6],inactive
CC(C)(C)OC(=O)CN(Cc1ccc(Cl)cc1)Cc1ccc([N+](=O)[O-])s1,Potency,[1],inactive
same,Potency,[2],inactive
same,Potency,[3],inactive
same,Potency,[4],inactive
same,Potency,[6],inactive
CN[C@@H](C)C(=O)N[C@H]1CCCC[C@H]2CC[C@@H](C(=O)N[C@@H](c3ccccc3)c3cn(CCCCc4ccc(CCCCn5cc([C@@H](NC(=O)[C@@H]6CC[C@@H]7CCCC[C@H](NC(=O)[C@H](C)NC)C(=O)N76)c6ccccc6)nn5)cc4)nn3)N2C1=O,Potency,[1],inactive
same,Potency,[7],inactive
same,Potency,[8],27.3 µM (active)
same,Potency,[4],14.8 µM (active)
same,Potency,[6],inactive
COc1cc(Oc2ccnc3cc(OC)c(OC)cc23)ccc1NC(=O)NC(C)c1nccs1 (centres undefined),Potency,[1],inactive
same,Potency,[7],inactive
same,Potency,[5],inactive
NC(=O)C1CCCc2c1[nH]c1ccc(Cl)cc21 (centres undefined),Potency,[1],inactive
same,Potency,[3],inactive
same,Potency,[8],inactive
same,Potency,[4],inactive
same,Potency,[6],inactive
Cc1ccc(N(CC2=NCCN2)c2cccc(O)c2)cc1,Potency,[1],inactive
same,Potency,[7],inactive
same,Potency,[3],inactive
same,Potency,[9],27.3 µM (active) and 30.9 µM (active)
same,Potency,[5],inactive
same,Potency,[6],inactive
N#Cc1ccc(C(c2ccc(C#N)cc2)n2cncn2)cc1,Potency,[1],inactive
same,Potency,[3],inactive
COc1c(Cl)cc2c([nH]c3cnccc32)c1NC(=O)c1cccnc1C,Potency,[1],inactive
same,Potency,[3],inactive
CN(C(=O)c1ccc(F)cc1C(F)(F)F)C1CCN(c2nnc(-c3ccnn3C)c3ccccc23)CC1,Potency,[1],inactive
same,Potency,[3],inactive
same,Potency,[8],21.7 µM (active)
same,Potency,[4],inactive
same,Potency,[9],24.3 µM (active)
O=c1[nH]c(-c2ccc(C(F)(F)F)cc2)nc2c1CSCC2,Potency,[1],inactive
same,Potency,[3],inactive
c1ccc(-c2nn3c(c2-c2ccnc4cc(OCCN5CCOCC5)ccc24)CCC3)nc1,Potency,[1],inactive
same,Potency,[2],inactive
same,Potency,[8],inactive
same,Potency,[5],inactive
same,Potency,[6],inactive
Cc1ccccc1C(C(=O)NC1CCCC1)N(C(=O)Cn1cnc2ccccc21)c1cccc(F)c1 (centres undefined),Potency,[1],inactive
same,Potency,[2],inactive
same,Potency,[3],inactive
same,Potency,[6],inactive
Cc1cc(-c2ccc(CC(=O)Nc3ccc(-c4cccnc4)cc3)cc2)ccn1,Potency,[4],inactive
same,Potency,[6],inactive
O=c1ncn2nc(Sc3ccc(F)cc3F)ccc2c1-c1c(Cl)cccc1Cl,Potency,[7],inactive
same,Potency,[5],inactive
same,Potency,[6],inactive
Cc1c(CN2CCN(C(=O)C(C)C)CC2)sc2c(N3CCOCC3)nc(-c3cnc(N)nc3)nc12,Potency,[10],0.332 µM (active)
same,Potency,[2],0.961 µM (active)
same,Potency,[3],0.662 µM (active)
same,Potency,[8],0.685 µM (active)
same,Potency,[9],0.0343 µM (active)
same,Potency,[5],0.935 µM (active)
same,Potency,[6],0.118 µM (active)
CCOc1cc(N2CCC(O)CC2)ccc1Nc1ncc2c(n1)N(C)c1ccccc1C(=O)N2C,Potency,[10],0.118 µM (active)
same,Potency,[2],4.29 µM (active)
same,Potency,[3],0.0935 µM (active)
same,Potency,[8],0.0863 µM (active)
same,Potency,[9],0.0432 µM (active)
same,Potency,[5],0.148 µM (active)
same,Potency,[6],3.72 µM (active)
COc1cccc2cc(-c3nc(C4CCC(C(=O)O)CC4)n4ncnc(N)c34)[nH]c12 (centres undefined),Potency,[3],inactive
same,Potency,[8],0.344 µM (active)
same,Potency,[9],0.109 µM (active)
COc1ccc2c3n(c(=NC(=O)c4cccnc4)nc2c1OC)CCN3,Potency,[10],1.18 µM (active)
same,Potency,[2],0.961 µM (active)
same,Potency,[7],4.18 µM (active)
same,Potency,[3],14.8 µM (active)
same,Potency,[8],inactive
same,Potency,[9],0.968 µM (active)
same,Potency,[5],1.87 µM (active)
same,Potency,[6],2.35 µM (active)
COc1ccccc1[C@H](c1cccc2ccccc12)[C@@](C)(C#N)C(=O)N1CCC(c2cccc(C(F)(F)F)c2)CC1,Potency,[2],19.2 µM (active)
same,Potency,[9],1.09 µM (active)
CCOc1cc(C(=O)Nc2ccc(Cl)c(-c3nc4ccccc4[nH]3)c2)cc(OCC)c1OCC,Potency,[2],5.41 µM (active)
same,Potency,[7],11.8 µM (active)
same,Potency,[8],inactive
same,Potency,[4],inactive
same,Potency,[9],inactive
same,Potency,[5],2.96 µM (active)
same,Potency,[6],inactive

# Source: PubChem BioAssay (NCATS)
